Activity calls are given as the source filed them. The calls were made as follows: active = hit-call score of the fitted dose curve at least 0.9, where 1 is the maximum; inactive = score below 0.9.
assay: APR_HepG2_StressKinase_72hr: Apredica 72-hour HepG2 Assay for Stress Kinase (AID 2282921); details: HepG2 stress kinase (phospho-c-Jun) imaging, actives raise or lower the signal
Method: APR_HepG2_72hr is a cell-based, multiplexed-readout assay that uses HepG2, a human liver cell line, with measurements taken at 72 hours after chemical dosing in a 384-well plate.APR_HepG2_StressKinase_72hr is one of 10 assay component(s) measured or calculated from the APR_HepG2_72hr assay. It is designed to make measurements of enzyme activity, a form of enzyme reporter, as detected with fluorescence intensity signals by HCS Fluorescent Imaging technology.Data from the assay component APR_HepG2_StressKinase_72hr was analyzed into 1 assay endpoint. This assay endpoint, APR_HepG2_StressKinase_72hr, was analyzed with bidirectional fitting relative to DMSO as the negative control and baseline of activity. Using a type of enzyme reporter, measures of protein for gain or loss-of-signal activity can be used to understand the signaling at the pathway-level as they relate to the gene . Furthermore, this assay endpoint can be referred to as a primary readout, because this assay has produced multiple assay endpoints where this one serves a signaling function. To generalize the intended target to other relatable targets, this assay endpoint is annotated to the cell cycle intended target family, where the subfamily is stress response.
Cells were treated with dimethyl sulfoxide (DMSO) as a solvent control at a final concentration of 0.5% v/v or with compounds in DMSO with a resulting final DMSO concentration of 0.5% v/v. Compound treatment was done at concentrations of 0.39, 0.78, 1.56, 3.12, 6.24, 12.5, 25, 50, 100, and 200 uM in duplicate on each plate. Cells were treated with compounds for 1, 24, or 72 hr. Carbonyl […] m-chloro-phenylhydrazone (CCCP) and taxol were used as positive controls for mitochondrial function and cytoskeletal stability, respectively; DMSO served as the negative control for this experiment. Cells were fixed by the direct addition of 50 uL formaldehyde in Hank's Balanced Salt Solution (HBSS) to a final concentration of 3.7%. After incubation in the fixation medium for 30 min at room temperature (293-298 K), cells were rinsed twice with HBSS and treated with cell permeabilization buffer (16 uL of 0.5% Triton X-100) for 10 min at room temperature (293-298 K) before labeling. For mitochondrial membrane potential and mitochondrial measurements, pre-fixed cells were incubated with 50 uL of MitoTracker Red CMXRos (Invitrogen) at a concentration of 250 nM for 30 min before fixation. In the remaining cases, post-fixed cells were labeled by incubation with a multiplexed mixture of primary antibodies in HBSS for 60 min at room temperature (293-298 K) to detect immunoreactivity of c-Jun (1:500), phospho-histone H3 (1:100), phospho-histone H2A.x (1:200), p53 (1:400), alpha-tubulin (1:200) and Hoechst 33342 (2 ug/mL). Cells were labeled for multiplexed imaging on two separate plates: a) Hoechst 33342, MitoTracker Red, phospho-histone H3, and alpha-tubulin, and b) Hoechst 33342, phospho-histone H2A.x, and c-Jun. A final rinse with HBSS (50 uL) was performed before analysis. The primary and secondary antibodies for the proteins were phospho-histone H3 (rabbit anti-phospho-histone H3 and FITC-donkey anti-rabbit IgG), phospho-histone H2A.x (mouse anti-phospho-histone H2A.x and FITC-donkey anti-mouse IgG), c-Jun (rabbit anti-phospho-c-Jun and Cy3-donkey anti-rabbit IgG), p53 (sheep anti-p53 and Cy5-donkey anti-sheep IgG), alpha-tubulin (mouse anti-alpha-tubulin and Cy5-donkey anti-mouse IgG). These antibodies are available as the CellCiphr HepG2 assay kit (Millipore).Digital images of each well were captured using a Cellomics ArrayScan VTI (Thermo Scientific Cellomics) (0.8 NA objective, 0.63x optical coupler, and XF-93 filter set) at 20x magnification. The images were acquired using the autofocus feature of the ArrayScan instrument, which entails the following steps. First, the camera focuses on channel 1 (Hoechst 33342), where nuclei are identified. Second, a Z offset of 1 um is used for capturing mitochondria (MitoTracker Red). […]

Row | Compound | outcome | AC50
1 | O=C(O)c1ccc2c(c1)nc(C(=O)NC1CCN(C3CC3)CC1)n2Cc1cc(-c2ccc(Cl)s2)on1 | inactive | 
2 | COCc1nnc(-c2ccc[n+]([O-])c2)n1-c1c(Cl)c(Cl)cc2[nH]c(=O)c(=O)[nH]c12 | inactive | 
3 | CC(C)CCCCCCOC(=O)C1CCCCC1C(=O)OCCCCCCC(C)C (stereo not given) | inactive | 
4 | Cc1ncc([C@@H](CCCCCCc2ccc3c(n2)NCCC3)CC(=O)O)cn1 | inactive | 
5 | CC(C)c1nnc2ccc(-c3ocnc3-c3cc(F)ccc3F)cn12 | inactive | 
6 | CCc1cccc(CC)c1N | inactive | 
7 | COc1cc(C(C)C)c2c(c1)S(=O)(=O)N(COc1cc(=O)n3cccc(OCCN4CCCCC4)c3n1)C2=O | inactive | 
8 | CCCOc1ccc(S(=O)(=O)N2CCN(CC)CC2)cc1-c1nc2c(CC)n(Cc3ccccn3)nc2c(=O)[nH]1 | inactive | 
9 | Cc1nc(-c2ccccn2)ncc1C(=O)Nn1cc(C)c2cc(F)ccc21 | inactive | 
10 | CC[C@H](C)C(=O)O[C@H]1C[C@H](O)C=C2C=C[C@H](C)[C@H](CC[C@@H](O)C[C@@H](O)CC(=O)O)[C@H]21 | inactive | 
11 | c1ccc2ncccc2c1 | inactive | 
12 | CNC(C)=O | inactive | 
13 | COS(C)(=O)=O | inactive | 
14 | CCn1nc(C)c2c1C(=O)NCC(c1ccc(O)cc1)=N2 | inactive | 
15 | NC(=O)N1c2ccccc2C=Cc2ccccc21 | inactive | 
16 | NC(=O)NN=Cc1ccc([N+](=O)[O-])o1 | inactive | 
17 | O=C(O)c1cccc(C(=O)O)c1 | inactive | 
18 | OC[C@H]1O[C@@H]2O[C@H]3[C@H](O)[C@@H](O)[C@@H](O[C@H]4[C@H](O)[C@@H](O)[C@@H](O[C@H]5[C@H](O)[C@@H](O)[C@@H](O[C@H]6[C@H](O)[C@@H](O)[C@@H](O[C@H]7[C@H](O)[C@@H](O)[C@@H](O[C@H]1[C@H](O)[C@H]2O)O[C@@H]7CO)O[C@@H]6CO)O[C@@H]5CO)O[C@@H]4CO)O[C@@H]3CO | inactive | 
19 | CC(C)CC(C)O (stereo not given) | inactive | 
20 | Nc1ccn([C@@H]2O[C@H](CO)[C@@H](O)[C@@H]2O)c(=O)n1 | inactive | 

Row | Compound | outcome | AC50
21 | Cn1c(=O)c2[nH]cnc2n(C)c1=O | inactive | 
22 | NC(=O)N(O)[C@@H]1COc2cc(OCc3ccccc3)ccc21 | inactive | 
23 | NC(N)=O | inactive | 
24 | CC1(C)C(=O)N(Cl)C(=O)N1Cl | inactive | 
25 | CC(=O)c1ccccc1 | inactive | 
26 | c1ccc(C(O[C@@H]2CCCN(CCc3ccc4c(c3)OCO4)C2)c2ccccc2)cc1 |  | 100 µM (active)
27 | CCCCCCCCN(C)C | inactive | 
28 | O=S(=O)(O)c1ccc(N=Nc2c(O)ccc3cc(S(=O)(=O)O)ccc23)cc1 | inactive | 
29 | CCc1ccc(O)c(C(C)(C)C)c1 |  | 84.8 µM (active)
30 | C[C@@H](Oc1ccc(CNC(=O)c2cccnc2Oc2ccc3c(c2)OCO3)c(F)c1)C(=O)O | inactive | 
31 | C=CN1CCCC1=O | inactive | 
32 | O=c1[nH]cnc2c1ncn2[C@H]1CC[C@@H](CO)O1 | inactive | 
33 | OCc1ccccc1 | inactive | 
34 | NNC(=O)c1ccncc1 | inactive | 
35 | C=CCc1cc(S(=O)(=O)c2ccc(O)c(CC=C)c2)ccc1O | inactive | 
36 | CCOc1ccc2[nH]cc(C(=O)NCc3ccccc3)c(=O)c2n1 | inactive | 
37 | O=C(O)c1cccc(C[C@@H]2COc3ccc(OCc4nc5cc(F)ccc5s4)cc3[C@@H]2O)c1 |  | 66.3 µM (active)
38 | OC[C@H]1O[C@@](CO)(O[C@H]2O[C@H](CO)[C@@H](O)[C@H](O)[C@H]2O)[C@@H](O)[C@@H]1O | inactive | 
39 | CCCCC(CC)C(=O)OCCOCCOCCOC(=O)C(CC)CCCC (stereo not given) | inactive | 
40 | Cc1nccn1-c1ccc(Sc2cccc(C3(C(N)=O)CCOCC3)c2)cc1 |  | 64 µM (active)

Reference: PubChem BioAssay (EPA / NIEHS)
